The entries come from a sample that favours hits as a whole.
RmlCD inh mix – inhibitors of RmlC and RmlD coupled enzymes. RmlC/RmlD coupled enzyme inhibition, 384-well mixture HTS. inhibition, % at 5.5 µM. 0.39% of 110,000 active. AID 1532; in the data active means inhibition above about 30%, passing the limit was not always enough
RT RNaseH block – blocks HIV-1 RNase H cleavage of RNA/DNA duplex; inhibition, % at 10 µM; 1.9% of 65,000 active; AID 565; P04585; RT-RNase H RNA/DNA duplex cleavage, fluorescence; in the data active means inhibition above about 50%
RmlCD artifact – counter-screen for RmlC/RmlD inhibitors: fluorescence artifact; shares compounds with RmlCD inh mix; RmlC/RmlD assay fluorescence artifact counter-screen; calls only; 96% of 360 active; call rule not given here;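 further: compound alone with no enzyme and no substrates present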
Starred values were filed as active, the others as inactive; nt = not tested or not shown; + = active, no number.

SMILES	RmlCD inh mix	RT RNaseH block	RmlCD artifact
COc1ccccc1N1CCN(C(c2cc3ccc(C)cc3[nH]c2=O)c2nnnn2C2CCCC2)CC1 (stereo not drawn)	-12	15	nt
Clc1ccc(/C=N/c2c(-c3ccco3)nc3ccccn23)cc1	17	nt	nt
COc1ccc(-c2cc(=NCCC(=O)O)c3cc(C)ccc3o2)cc1	nt	nt	+
CN1CCN(Cc2cc(C(C)(C)C)c(O)c(C(C)(C)C)c2)CC1	-8	nt	nt
CN(CCO)c1nc(N)c2c(N)nc3c(c2c1C#N)CC(=O)N3C1CCCC1	30*	nt	+
Cc1cc(=O)oc2cc(O)ccc12	84*	nt	+
COc1cccc(/C=N/NC(=O)c2cc3c(OC)cccc3[nH]2)c1O	nt	nt	+
O=C(NCc1ccco1)c1cc(C(=O)C2CCCCC2)c[nH]1	-5	nt	nt
O=C(OCN1C(=O)c2ccccc2C1=O)C1CCCCC1	-12	-30	nt
Cc1ccc(S(=O)(=O)Nc2cc(Cl)c(O)cc2C)cc1	-15	nt	nt
N#Cc1cc(Oc2cccnc2)c(Oc2cccnc2)cc1C#N	7	nt	nt
COc1ccc(OC)c(C2CC(=O)N3CN(c4ccccc4)CSC3=C2C#N)c1 (stereo not drawn)	2	4	nt
CCOc1ccc2[nH]c(C)c(CN3CCN(CC)CC3)c(=O)c2c1	2	-11	nt
CCCn1c(=N)c(C(=O)NC2CCCC2)cc2c(=O)n3cccc(C)c3nc21	43*	nt	+
CCc1cc2c(CN3CCN(CCO)CC3)cc(=O)oc2cc1O	61*	-11	+
Cc1oc(-c2cccc(Cl)c2)nc1CN1CCC(C(=O)NCCCN2CCCC2=O)CC1	-61	-8	nt
COc1ccc2cc3cc(C(=O)NC(C)C)oc3nc2c1	96*	nt	+
CCCC1COC(Cn2cncn2)(c2ccc(C)cc2)O1 (stereo not drawn)	-3	-11	nt
O=C(CN(c1ccccc1)S(=O)(=O)c1ccccc1)N1CCN(Cc2ccc3c(c2)OCO3)CC1	-10	1	nt
CCOc1cc2[nH]c(=O)n(CCC(=O)NCCc3ccc(OC)c(OC)c3)c(=O)c2cc1OCC	-5	0	nt
CC(C)c1cc(NCCCN2CCOCC2)n2c(nc3ccccc32)c1C#N	45*	2	+
CC1CC(C)CN(C(=O)CSCC(=O)Nc2nc(-c3cccs3)cs2)C1 (stereo not drawn)	nt	31	nt
CCOCCn1c(C(C)O)nc2ccccc21 (stereo not drawn)	4	nt	nt
CC(=O)c1ccc(-c2nc3ccccc3n2C)o1	151*	2	+
COc1ccc(-c2cc(C(F)(F)F)n3ncc(C(=O)NCC4CCCO4)c3n2)cc1 (stereo not drawn)	36*	4	+
SMILES	RmlCD inh mix	RT RNaseH block	RmlCD artifact
CCn1c(/C=N/n2cnnc2)nc2ccccc21	73*	-4	+
Cc1cc(=O)oc2cc(OC(=O)CCN3C(=O)c4ccccc4C3=O)ccc12	nt	nt	+
COc1ccc(C(=O)N2CCCC(c3nc(-c4cc(OC)c(OC)c(OC)c4)no3)C2)cc1 (stereo not drawn)	-9	-4	nt
Cc1ccc(S(=O)(=O)c2cc3c(=O)n4ccccc4nc3n(Cc3ccco3)c2=N)cc1	nt	2	nt
COc1ccc(Oc2c(C)oc3c(CN4CCOCC4)c(O)ccc3c2=O)cc1	10	nt	nt
COC(=O)c1cc(O)cc(OC)c1C(=O)c1c(O)cc(C)cc1O	4	nt	nt
CCn1c(SCc2nc(-c3ccccc3)no2)nnc1-c1ccco1	5	nt	nt
CCC1CCCCN1Cc1cc(OC)c(O)c([N+](=O)[O-])c1 (stereo not drawn)	9	nt	nt
Brc1ccc(-c2cn3cccnc3n2)cc1	45*	-10	+
O=C(c1cc(-c2ccc(Cl)cc2Cl)on1)N1CCN(C(=O)c2ccco2)CC1	1	nt	nt
O=C(CNS(=O)(=O)c1ccc(Br)s1)N1CCN(c2ncccn2)CC1	-14	-9	nt
COc1ccc(C#Cc2c(-c3ccsc3)oc3ccc(-c4cc(OC)c(OC)c(OC)c4)cc23)cc1	60*	nt	+
O=C(Oc1ccc2c3c(c(=O)oc2c1)CCC3)c1ccco1	187*	nt	+
Nc1cccc(-c2nc3cc(S(=O)(=O)c4ccc5oc(-c6cccc(N)c6)nc5c4)ccc3o2)c1	46*	nt	+
O=C(Nc1cccnc1)C1CCN(S(=O)(=O)c2cccc3nonc23)CC1	-5	nt	nt
COc1ccccc1C1C=C(c2ccc(Cl)cc2)Nc2nc(N3C(=O)CCC3=O)nn21 (stereo not drawn)	19	-6	nt
CCN(CC)c1ccc2cc(-c3nc4ccccc4n3C)c(=O)oc2c1	-64	6	nt
O=C(CSc1nc2ccccc2n1CC(=O)NCc1ccccc1)NCc1ccco1	6	-4	nt
Cc1cc(NC(=O)CSc2nc(C3CCCCC3)nc3ccccc23)no1	-8	9	nt
Cc1nc(N2CCN(C(=O)COc3ccccc3)CC2)c2c(C)c(C)sc2n1	-12	nt	nt
Cc1ccc(Cl)cc1N1CCN(Cc2nc3c(c(=O)[nH]c(=O)n3C)n2CCc2ccccc2)CC1	-10	21	nt
C=CCNc1oc(-c2cccs2)nc1C#N	108*	nt	+
O=C(Nc1ncc2c(n1)CC(c1ccco1)CC2=O)c1ccccc1 (stereo not drawn)	nt	-2	nt
COc1ccc(S(=O)(=O)Nc2ccccc2C(F)(F)F)cc1	8	-16	nt
CCOC(=O)N1CCC(N2C(=O)c3ccccc3C2=O)CC1	1	3	nt
SMILES	RmlCD inh mix	RT RNaseH block	RmlCD artifact
CCCc1c(C)c2c(C)[nH]nc2oc1=O	7	nt	nt
Cc1ccc(C)c(NC(=S)c2ccccn2)c1	2	nt	nt
COc1ccc(-c2cn3ccccc3n2)cc1OC	40	-8	nt
Cc1cc(=O)oc2cc(NS(=O)(=O)c3ccccc3)ccc12	nt	nt	+
CCOc1ccc(NC(=O)NCCCn2c(C)nc3cc(C)c(C)cc32)cc1	11	nt	nt
O=C(c1ccc(F)cc1)n1ccc(-c2cnc(-c3ccccc3)s2)n1	80*	nt	+
Cc1ccc2[nH]c(=O)c(COC(=O)C3CCCO3)cc2c1 (stereo not drawn)	-15	-9	nt
CCOC(=O)C1C(=O)NC(SC)=C(C#N)C1c1ccccc1F (stereo not drawn)	-6	-7	nt
CC(SCc1ccccc1)C(=O)N/N=C/c1ccc2c(c1)OCO2 (stereo not drawn)	3	nt	nt
C=CCSc1nc2c(c(=O)[nH]c(=O)n2C)n1C/C=C(/C)Cl	-6	-16	nt
O=C(c1ccco1)N1CCN(C(=O)c2cc3sccc3n2Cc2ccccc2)CC1	-28	-4	nt
CCCCOc1ccc(C2OC34CCCCC3C(C#N)(C#N)C2(C#N)C(=N)O4)cc1 (stereo not drawn)	161*	nt	+
CC(=O)COc1ccc2c3c(c(=O)oc2c1C)CCCCC3	-5	-15	nt
CCOC(=O)C1=C(CSc2nc(-c3ccccc3)ccc2C#N)OC(N)=C(C#N)C1c1cccnc1 (stereo not drawn)	45*	nt	+
C=CCn1c(=O)/c(=C\c2ccsc2)s/c1=C(/C#N)C(=O)NCCN1CCOCC1	7	-9	nt
CC(=O)Oc1ccc2c(C)cc(=O)oc2c1	+	nt	+
CCOC(=O)CC(=O)CSc1nc(CC)c(C)cc1C#N	nt	nt	+
COC(=O)c1nn(-c2ccc3c(c2)CCN3C(C)=O)cc1O	41*	nt	+
O=S(=O)(NCc1cccnc1)c1ccc(Cl)c(Cl)c1	10	-28	nt
CC(=O)c1c(C)oc2ccc(NS(=O)(=O)c3ccc(O)c(C(=O)O)c3)cc12	-17	19	nt
COc1ccc(Cl)cc1N1CC(c2nc3ccccc3[nH]2)CC1=O (stereo not drawn)	9	-6	nt
CC(C)(C)C1CCc2c(sc(NC(=O)c3ccco3)c2C(N)=O)C1 (stereo not drawn)	64*	nt	+
Cc1cc(-c2nc3ncccc3o2)ccc1N	69*	-5	+

Screening results: PubChem, several laboratories
